Measured values taken from PubChem BioAssay (NCI).
The panel holds about 79,000 compounds, 15% with a hit somewhere; the sample as a whole holds those more often. No stated cut-off is given here; in the data, active means growth inhibition above about 70%; inactive means the rest. Where a SMILES comes first, the peptide text is derived from it.

What was measured:
[1] = NCI Yeast Anticancer Drug Screen. Data for the rad50 strain (AID 155);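 further: 0% = growth of vehicle-only cultures of the same strain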; conditions: S. cerevisiae rad50 strain growth inhibition; at 50.0 µM; hits give high values
Summary of the method: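 Cells are treated with compound, grown, and their growth is then scored against vehicle-only cultures of the same repair-deficient yeast strain.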

[2] = NCI Yeast Anticancer Drug Screen. Data for the mec2-1 strain (AID 157); conditions: S. cerevisiae mec2-1 strain, at 50.0 µM, hits give high values
Summary of the method: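 Using mec2-1 yeast: add compound, measure growth, express inhibition versus vehicle-treated cultures.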

[3] = NCI Yeast Anticancer Drug Screen. Data for the sgs1 mgt1 strain (AID 161);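 further: 0% = growth of cultures given vehicle only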; conditions: S. cerevisiae sgs1 mgt1 strain, at 50.0 µM, hits give high values
Summary of the method: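 Percent growth inhibition was derived by comparing compound-exposed mutant yeast with vehicle-exposed cultures. The strain carries alterations in DNA damage repair.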

[4] = NCI Yeast Anticancer Drug Screen. Data for the cln2 rad14 strain (AID 165);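 further: 0% = growth equal to vehicle treated cultures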; conditions: S. cerevisiae cln2 rad14 strain, at 50.0 µM, hits give high values
Summary of the method: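 Yeast strain cln2 rad14, bearing defects in cell cycle control and DNA repair, serves as the test system; values reflect growth inhibition compared with vehicle.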

[5] = NCI Yeast Anticancer Drug Screen. Data for the bub3 strain (AID 167); conditions: S. cerevisiae bub3 mutant strain, at 50.0 µM, hits give high values
Summary of the method: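 Part of a panel of yeast mutants defective in DNA damage repair or cell cycle regulation. Each strain is grown with compound, and inhibition is calculated relative to solvent-treated cultures.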

[6] = NCI Yeast Anticancer Drug Screen. Data for the mlh1 rad18 strain (AID 175); conditions: S. cerevisiae mlh1 rad18 strain growth inhibition; at 50.0 µM; hits give high values
Summary of the method: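 Steps: expose repair-defective yeast to compound; measure growth; express inhibition against vehicle-treated controls.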

Measured: growth inhibition

CCOC(=O)CNC(=O)C(Cc1ccccc1)NC(=O)C(N)CC(=O)O (stereo not drawn) (H-Asp-Phe-Gly-OEt; configuration not given here)
inactive: [1] -18.6% | [2] -42.4% | [3] -12.1% | [4] -19.9% | [5] -13.4% | [6] -25%

CN(C)c1ccc(/C=C(\C#N)C(=O)c2ccccc2)cc1Br
inactive: [1] 0.55% | [2] -6.1% | [3] 1.85% | [4] 22.7% | [5] -15.2% | [6] 13.8%

C/C(=N/NC(N)=S)c1ccc2ccccc2c1
inactive: [1] 17.4% | [2] 17.1% | [3] 43.8% | [4] 17.2% | [5] 28.9% | [6] 29.4%

CCOC(=O)COc1ccc(C)c2c1C(=O)CC2
inactive: [1] -11.2% | [2] -12.9% | [3] -13.2% | [4] -25.9% | [5] -19.1% | [6] -9.9%

CC(SCCNC(N)=O)C(N)=O (stereo unspecified)
inactive: [1] -16.1% | [2] -7.8% | [3] -6.6% | [4] -28.4% | [5] 7.25% | [6] -14.4%

COc1ccc2[nH]cc(C(=O)C(=O)NC34CC5CC(CC(C5)C3)C4)c2c1
inactive: [1] 12.7% | [2] 6% | [3] -5.2% | [4] -1.7% | [5] 16.2% | [6] -22.5%

O=[N+]([O-])c1ccc(Oc2c3ccccc3nc3ccccc23)cc1
inactive: [1] 11.3% | [2] -3.7% | [3] 19.6% | [4] -1.8% | [5] -1.4% | [6] 14.4%

COc1ccc(S(=O)(=O)N/N=C/C(=O)OCOC(=O)C(C)(C)C)cc1
inactive: [1] 1.55% | [2] -11.8% | [3] -5.1% | [4] 8.55% | [5] -25.9% | [6] 19.1%

COC(=O)c1ccccc1/C=C1\Cc2ccc3c(c2C1=O)CCCC3
inactive: [1] -30.9% | [2] -52.6% | [3] -18.9% | [4] -7.4% | [5] 5.6% | [6] -25.2%

Nc1c(N=Nc2ccccc2)cc(S(=O)(=O)O)c2ccccc12
inactive: [1] 2.8% | [2] -23.4% | [3] -1.65% | [4] 6.65% | [5] 3.2% | [6] -2.1%

COC(=O)/C=C/C(=O)N1CC(C)N(C(=O)/C=C/C(=O)OC)CC1C (stereo unspecified)
inactive: [1] -8.45% | [2] -3.55% | [3] -9.2% | [4] 37.4% | [5] 1.45% | [6] -14.4%

CCOC(=O)C(Cc1c[nH]c2ccccc12)NC(C)=O (stereo unspecified)
inactive: [1] 22.2% | [2] 28.6% | [3] 23.6% | [4] -9.9% | [5] 41.9% | [6] 19.2%

CC(C)(O)c1cc(Cl)ccc1Sc1ccccc1
inactive: [1] -20.6% | [2] -15.2% | [3] -8.85% | [4] 13.7% | [5] 4.85% | [6] -8.2%

C[C@H]1CCC2C(OC(=O)[C@@H]2CN(C)C)[C@]2(C)C(=O)C=CC12O (stereo partly specified)
inactive: [1] -24.5% | [2] -31.4% | [3] -10.3% | [4] 17.4% | [5] -6.95% | [6] -36%

CCOC(=O)NN1C(=O)C(=P(c2ccccc2)(c2ccccc2)c2ccccc2)C(C(=O)OC)=C1C
inactive: [1] -4.05% | [2] 4.45% | [3] -6.75% | [4] 11.8% | [5] -6.65% | [6] -4.85%

CCOc1ccc(C(C)(C)c2cc3c(cc2OC)OCO3)cc1
inactive: [1] -16.2% | [2] -27.8% | [3] -39.9% | [4] -24.8% | [5] -21.9% | [6] -6.45%

CCCCCCCCCCCCP(=O)(O)O
inactive: [1] -8.2% | [2] -24.1% | [3] -19.9% | [4] -9.65% | [5] 6.35% | [6] -10.9%

CCNOCc1ccccc1
inactive: [1] -4.35% | [2] -11.7% | [3] -11% | [4] -18.1% | [5] -0.45% | [6] -9.95%

CCOC(=O)C1=C(C)N(Cc2ccccc2)C(C)=C(C(=O)OCC)C1c1ccccc1O
inactive: [1] 20.5% | [2] 28.2% | [3] 20.1% | [4] 17.6% | [5] 30.8% | [6] 18.6%

CN(C)c1ccc(C=Nc2cc(S(=O)(=O)O)cc3cc(S(=O)(=O)O)cc(O)c23)cc1
inactive: [1] -22.9% | [2] -9.7% | [3] -14.7% | [4] 31.6% | [5] 12.4% | [6] 8.85%

Cc1c(-c2ccccc2)c(=O)oc2cc(O)ccc12
inactive: [1] -12.4% | [2] 13% | [3] 9.3% | [4] -49.2% | [5] 17.5% | [6] 11.2%

CC(C)C(O)C(C)N (stereo unspecified)
inactive: [1] 1.4% | [2] -5.9% | [3] 0.7% | [4] 4.9% | [5] 3.2% | [6] 3.5%

CCCCC1(O)C(=O)N(c2ccccc2)N(c2ccccc2)C1=O
inactive: [1] 17.2% | [2] 11.1% | [3] 7.45% | [4] 13.1% | [5] 22.4% | [6] 4.2%

C=CCN(CC=C)c1nc(N)c2ccc(Cl)cc2n1
inactive: [1] -8% | [2] -8% | [3] -6.65% | [4] -52.4% | [5] -10.8% | [6] -6.45%

Nc1ccc(Cn2cnc3c(=O)[nH]cnc32)cc1
inactive: [1] -11.7% | [2] -6.45% | [3] 7.7% | [4] -45.9% | [5] 6.85% | [6] -5.4%

CCN1C(=O)/C(=C\c2coc3ccccc3c2=O)SC1=S
inactive: [1] -2.6% | [2] -34.7% | [3] 0.2% | [4] 0.5% | [5] -23.7% | [6] -0.2%

NC(=S)N/N=C\c1nccc2ccc(N)cc12
inactive: [1] 36% | [2] -0.8% | [3] 3.1% | [4] -46.8% | [5] -5.8% | [6] 4.9%

CCCCCCCCCCCCCCCC1=NN(c2ccc([N+](=O)[O-])cc2)C(=O)C1
inactive: [1] 14.9% | [2] -3.8% | [3] -25.8% | [4] -8.4% | [5] 1.3% | [6] 0.75%

O=C(/C=C/c1ccccc1)CCc1c(O)c2ccccc2oc1=O
inactive: [1] 9.05% | [2] -5.3% | [3] 0.45% | [4] 31.1% | [5] 1.85% | [6] 28.8%

CCOc1ccc(NC(=O)C2=C(C)NC(C)=C(C(=O)Nc3ccc(OCC)cc3)C2c2ccccc2)cc1
inactive: [1] -22.9% | [2] -7.4% | [3] -20.9% | [4] -17.1% | [5] -16.2% | [6] -18.2%

CON(C)CCOC(=O)c1ccc([N+](=O)[O-])cc1
inactive: [1] -5.25% | [2] 4.15% | [3] -2.6% | [4] -21.4% | [5] 3.95% | [6] 27.2%

CCSC(SCC)C(NC(C)=O)C(OC(C)=O)C(OC(C)=O)C(COC(C)=O)OC(C)=O (stereo unspecified)
inactive: [1] 23.4% | [2] -3.25% | [3] -0.2% | [4] 8.25% | [5] -2.7% | [6] 10.6%

CC(=O)Nc1cccnc1
inactive: [1] -18.1% | [2] -3.85% | [3] 4.85% | [4] -21.1% | [5] -19.9% | [6] -2.45%

c1ccc2n[nH]nc2c1
inactive: [1] 19.1% | [2] -10.9% | [3] 7.3% | [4] 2.2% | [5] -4.8% | [6] 16.9%

CCOC(=O)CCC1CCCO1 (stereo unspecified)
inactive: [1] -3.6% | [2] -19.1% | [3] -19.9% | [4] -4.8% | [5] -6.85% | [6] -1.05%

C/C(=N\NC(=O)CC(=O)Nc1ccccc1Cl)c1cc2cc(N=Nc3ccccc3Cl)ccc2oc1=O
inactive: [1] -17.1% | [2] 0.7% | [3] 13.9% | [4] 4.4% | [5] -4.05% | [6] -13.6%

S=C(N/N=C/c1ccc(Cl)cc1Cl)NC1CCc2ccccc21 (stereo unspecified)
inactive: [1] -12.3% | [2] 20.5% | [3] -9.7% | [4] -33.8% | [5] -7.95% | [6] -9.25%

O=[N+]([O-])c1ccc(N=C(Nc2ccc([N+](=O)[O-])cc2)c2ccccc2)cc1
inactive: [1] 12.1% | [2] -16.2% | [3] -1.6% | [4] -33.6% | [5] -12.6% | [6] -14.5%

CCCCC1(CC)COC2(CCCCC2)OC1
inactive: [1] 17.1% | [2] 37% | [3] 13.3% | [4] -22.2% | [5] 6.85% | [6] 6.95%

CC(=O)C1(C(C)=O)OC2c3ccccc3C=CN2C=C1C=O (stereo unspecified)
inactive: [1] 6.6% | [2] 1.35% | [3] 14.6% | [4] 4.45% | [5] 6.05% | [6] 11.1%

CCOC(=O)/C=C/SCC(N)C(=O)OCC (stereo unspecified)
inactive: [1] -14.4% | [2] -1.45% | [3] -12.9% | [4] 19.6% | [5] -5.55% | [6] -4.55%
